In PubChem BioAssay:
Values without a mark were called inactive. For some assays here: Measured potencies and affinities stand elsewhere. Calls of active or inactive are those of the source. Unless noted, how the calls were made is not given here.

Columns and labels:
[1] = antimalarial activity against Dd2 strain (AID 2302;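 active means growth inhibition above 50% at the single 2 µM test dose, taken to imply half-maximal potency below 2 µM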;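 further: 0% = DMSO untreated growth and 100% = chloroquine plus artemisinin killed control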); settings: P. falciparum Dd2 in RBCs, LDH growth readout, 72 h; at 2 µM; stronger effect = higher value
[2] = human hepatoma cell viability loss – ATP luminescence, cytotoxicity control for P. falciparum antimalarial project, primary screen (AID 2303;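 active means inhibition above 50%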;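 further: 0% = DMSO wells and 100% = digitonin-killed cells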); settings: HepG2 viability, 24-48 h, at 10 µM, stronger effect = higher value
[3] = biological target: L-lactate dehydrogenase (Plasmodium falciparum (isolate CDC / Honduras)) (UniProt Q27743); assay: PfLDH activity inhibition – cell lysate, 3D7 strain, counter-screen for P. falciparum growth inhibition project (AID 2304);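 further: 0% = vehicle and 100% = reference inhibitor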; settings: P. falciparum 3D7 crude extract, LDH APAD/NBT absorbance; at 2 µM; stronger effect = higher value
[4] = inhibition of 3D7 malaria parasite growth – strain 3D7 (AID 2306);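 further: 0% = DMSO wells and 100% = chloroquine plus artemisinin control wells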; settings: P. falciparum 3D7 erythrocytic growth, LDH absorbance, 72 h; at 2 µM; stronger effect = higher value
[5] = biological target: Calcium-dependent protein kinase 1 (Plasmodium falciparum (isolate 3D7)) (UniProt P62344); assay: PfCDPK1 kinase inhibitors, biochemical, TCAMS library (AID 1159585; cut-off not given, nearly all actives have IC50 up to about 0.98 µM;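 further: inhibitors leave more ATP so luminescence rises with inhibition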); settings: recombinant PfCDPK1, Kinase-Glo ATP depletion luminescence
[6] = biological target: Plasmodium falciparum protein kinase 6 (PK6, PF3D7_1337100) (UniProt Q8IDW1); assay: PfPK6 kinase inhibitors, biochemical, TCAMS library (AID 1159586); settings: recombinant PfPK6, Kinase-Glo ATP depletion luminescence
[7] = biological target: Protein kinase 7 (PK7), Plasmodium falciparum 3D7 (PF3D7_0213400) (UniProt Q7YTF7); assay: inhibition of Plasmodium PK7 catalytic activity – biochemical, TCAMS antimalarial set, Kinase-Glo luminescence (AID 1159587); settings: recombinant PfPK7, Kinase-Glo ATP depletion luminescence
[8] = biological target: Calcium-dependent protein kinase 4 (Plasmodium falciparum (isolate 3D7)) (UniProt Q8IBS5); assay: PfCDPK4 kinase inhibitors, biochemical, TCAMS library (AID 1159588; cut-off not given, nearly all actives have IC50 up to about 0.91 µM); settings: recombinant PfCDPK4, Kinase-Glo ATP depletion luminescence
Calcium-dependent protein kinase 4 (Plasmodium falciparum (isolate 3D7)), sequence (Q8IBS5 whole entry, looked up): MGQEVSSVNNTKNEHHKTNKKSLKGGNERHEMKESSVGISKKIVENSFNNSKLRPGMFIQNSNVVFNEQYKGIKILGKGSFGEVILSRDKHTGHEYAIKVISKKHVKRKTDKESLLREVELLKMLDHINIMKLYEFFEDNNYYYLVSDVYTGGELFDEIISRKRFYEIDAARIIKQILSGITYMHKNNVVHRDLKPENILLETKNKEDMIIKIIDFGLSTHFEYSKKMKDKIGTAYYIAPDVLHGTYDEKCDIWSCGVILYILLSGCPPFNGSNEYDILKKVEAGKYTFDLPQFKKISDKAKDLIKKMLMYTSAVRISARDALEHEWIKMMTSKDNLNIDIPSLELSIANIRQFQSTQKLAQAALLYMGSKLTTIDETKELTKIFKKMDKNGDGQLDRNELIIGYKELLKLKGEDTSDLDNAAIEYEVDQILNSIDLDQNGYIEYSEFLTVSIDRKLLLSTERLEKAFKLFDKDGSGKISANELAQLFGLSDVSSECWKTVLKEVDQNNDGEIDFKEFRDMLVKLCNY

Protein kinase 7 (PK7), Plasmodium falciparum 3D7 (PF3D7_0213400), sequence (Q7YTF7 1-343): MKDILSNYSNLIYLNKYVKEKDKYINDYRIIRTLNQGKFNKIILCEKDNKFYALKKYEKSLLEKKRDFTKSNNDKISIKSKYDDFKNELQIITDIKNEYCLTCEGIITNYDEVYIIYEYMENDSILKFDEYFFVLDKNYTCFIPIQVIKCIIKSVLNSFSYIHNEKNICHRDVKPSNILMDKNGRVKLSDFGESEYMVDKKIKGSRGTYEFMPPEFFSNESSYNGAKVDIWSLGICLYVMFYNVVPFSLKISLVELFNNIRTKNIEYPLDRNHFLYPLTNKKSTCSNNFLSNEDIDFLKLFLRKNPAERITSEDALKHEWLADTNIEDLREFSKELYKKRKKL
Plasmodium falciparum protein kinase 6 (PK6, PF3D7_1337100), sequence (Q8IDW1 1-305): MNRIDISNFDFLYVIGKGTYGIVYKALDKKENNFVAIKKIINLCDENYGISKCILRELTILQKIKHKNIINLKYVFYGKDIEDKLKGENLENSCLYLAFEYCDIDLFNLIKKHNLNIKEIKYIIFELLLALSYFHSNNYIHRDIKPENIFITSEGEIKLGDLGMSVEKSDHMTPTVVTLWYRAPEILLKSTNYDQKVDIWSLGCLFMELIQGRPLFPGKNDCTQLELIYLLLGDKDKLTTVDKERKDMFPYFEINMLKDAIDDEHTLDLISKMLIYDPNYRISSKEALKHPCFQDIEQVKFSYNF
L-lactate dehydrogenase (Plasmodium falciparum (isolate CDC / Honduras)), sequence (Q27743 whole entry, looked up): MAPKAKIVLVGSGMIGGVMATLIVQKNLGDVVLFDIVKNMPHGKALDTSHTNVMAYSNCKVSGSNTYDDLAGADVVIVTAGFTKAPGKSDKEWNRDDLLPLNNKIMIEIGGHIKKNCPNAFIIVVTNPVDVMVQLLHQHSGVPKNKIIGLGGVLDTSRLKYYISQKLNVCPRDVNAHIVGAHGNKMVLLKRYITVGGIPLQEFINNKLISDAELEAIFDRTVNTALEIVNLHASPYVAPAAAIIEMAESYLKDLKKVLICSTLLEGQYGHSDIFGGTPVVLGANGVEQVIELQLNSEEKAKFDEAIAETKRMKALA
Calcium-dependent protein kinase 1 (Plasmodium falciparum (isolate 3D7)), sequence (P62344 whole entry, looked up): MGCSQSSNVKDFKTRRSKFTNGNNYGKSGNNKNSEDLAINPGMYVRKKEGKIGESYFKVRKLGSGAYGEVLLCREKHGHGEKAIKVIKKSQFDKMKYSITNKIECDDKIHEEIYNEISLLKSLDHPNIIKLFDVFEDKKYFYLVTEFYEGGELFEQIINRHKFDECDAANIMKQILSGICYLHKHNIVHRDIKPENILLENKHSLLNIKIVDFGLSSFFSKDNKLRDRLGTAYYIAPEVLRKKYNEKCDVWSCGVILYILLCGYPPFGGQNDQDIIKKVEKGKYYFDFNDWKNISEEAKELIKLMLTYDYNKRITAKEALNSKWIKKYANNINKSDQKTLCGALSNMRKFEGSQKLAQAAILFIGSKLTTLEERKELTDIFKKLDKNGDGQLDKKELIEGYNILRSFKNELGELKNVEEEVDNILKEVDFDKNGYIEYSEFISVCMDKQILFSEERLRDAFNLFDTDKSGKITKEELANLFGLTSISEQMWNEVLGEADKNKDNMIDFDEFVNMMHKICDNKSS

| Structure (SMILES) | growth inhibition [1] | inhibition [2] | inhibition [3] | growth inhibition [4] | outcome [5] | outcome [6] | outcome [7] | outcome [8] |
| --- | --- | --- | --- | --- | --- | --- | --- | --- |
| CCC(C)CNC(=O)CN1CN(c2ccccc2)C2(CCN(C(=O)c3ccc(Br)cc3)CC2)C1=O (stereo not given) | 88% (active) | 10% | -2% | 88% (active) | inactive | inactive | inactive | inactive |
| CC(CON1C(N)=NC(N)=NC1(C)C)Cc1ccc(Cl)cc1Cl (stereo not given) | 97% (active) | 61% (active) | 2% | 92% (active) | inactive | inactive | inactive | inactive |
| N#Cc1c(N)n(CCc2ccc(F)cc2)c2nc3ccccc3nc12 | 36% | 8% | -1% | 92% (active) | inactive | inactive | inactive | inactive |
| COc1cc2nc(N(C)C)nc(Nc3ccc(OCc4ccccc4)cc3)c2cc1OC | 101% (active) | 91% (active) | -8% | 100% (active) | inactive | inactive | inactive | inactive |
| O=C(COc1cccc([N+](=O)[O-])c1)Nc1ccc(-c2nc3ccccc3[nH]2)cc1 | 5% | 12% | 7% | 99% (active) | inactive | inactive | inactive | inactive |
| Nc1nc(N)c2cc(N(Cc3ccccc3)Cc3ccccc3)ccc2n1 | 88% (active) | 69% (active) | 3% | 99% (active) | inactive | inactive | inactive | inactive |
| CCN(CCCN1CCCCC1)c1cc(C)nc(Nc2ccc(C)cc2Br)n1 | 27% | 49% | 3% | 95% (active) | inactive | inactive | inactive | inactive |
| COc1cc2nc(N3CCC(NC(=O)c4cccc(N(C)C)c4)CC3)nc(N)c2cc1OC | 0% | 6% | 1% | 98% (active) | inactive | inactive | inactive | inactive |
| O=C(/C=C/c1ccc(Cl)c(Cl)c1)NCCCCCCN1CCCN(C(=O)Nc2ccc(F)c(F)c2)CC1 | 2% | 72% (active) | 4% | 89% (active) | inactive | inactive | inactive | inactive |
| Cc1cc(N[C@@H](CC(C)C)C(=O)NCc2cccs2)nc(NCCc2ccccc2)n1 | 8% | 1% | -2% | 94% (active) | inactive | inactive | inactive | inactive |
| COc1ccc2nccc(N3CCC(SCCNS(=O)(=O)c4ccc5c(c4)NC(=O)CS5)C3)c2n1 (stereo not given) | 17% | 20% | -5% | 99% (active) | inactive | inactive | inactive | inactive |
| Cc1ccc(OC2CCN(c3ccc(C(=O)NC4CC4)cn3)CC2)cc1 | 75% (active) | 11% | 4% | 87% (active) | inactive | inactive | inactive | inactive |
| CN(C)c1ccc(C(c2ccc(N(C)C)cc2)c2cc([N+](=O)[O-])ccc2Cl)cc1 | 67% (active) | 0% | 7% | 96% (active) | inactive | inactive | inactive | inactive |
| COc1cc(NCCCNC(=O)c2cc3c(Cl)cc(Cl)cc3[nH]2)nc2ccccc12 | 100% (active) | 96% (active) | -1% | 100% (active) | inactive | inactive | inactive | inactive |
| CC(=O)C=C1CC(=O)N(C[C@@H](O)[C@H]2O[C@@H]3OC(C)(C)O[C@@H]3[C@H]2O)c2ccccc2N1 | 2% | -8% | 3% | 90% (active) | inactive | inactive | inactive | inactive |
| N#Cc1cccc(C(=O)Nc2cccc(-c3ccc(CN4CCCC4)cc3)c2)c1 | 42% | 11% | 1% | 98% (active) | inactive | inactive | inactive | inactive |
| O=C(NCc1cccc(F)c1)Nc1cccc(-c2ccc(-c3nc4ccc(C(F)(F)F)cc4[nH]3)cc2)c1 | 20% | 50% (active) | -4% | 98% (active) | inactive | inactive | inactive | inactive |
| CCCc1cc(Cc2cnc(N)nc2N)cc(CCC)c1OCCCC(=O)OCC | -5% | -8% | -2% | 94% (active) | inactive | inactive | inactive | inactive |
| COc1ccc2c(NN=Cc3ccc(F)cc3)cc(C)nc2c1 | 99% (active) | 4% | -3% | 101% (active) | inactive | inactive | inactive | inactive |
| Cc1c(-c2cccc(C(C)(C)NCCCN3CCCCC3)c2)cnc(N)c1C | 2% | 5% | -1% | 95% (active) | inactive | inactive | inactive | inactive |

| Structure (SMILES) | growth inhibition [1] | inhibition [2] | inhibition [3] | growth inhibition [4] | outcome [5] | outcome [6] | outcome [7] | outcome [8] |
| --- | --- | --- | --- | --- | --- | --- | --- | --- |
| COc1ccc2nccc([C@@H](O)CN3CCC(NC(=O)c4ccc(OC)c(N)c4)CC3)c2c1 | 0% | 9% | -3% | 93% (active) | inactive | inactive | inactive | inactive |
| CN(C)c1ccc(Br)c(Br)c1 | -4% | 17% | -5% | 86% (active) | inactive | inactive | inactive | inactive |
| CCc1ccc(C2CCN(CCCCNC(=O)c3ccc(NC(=O)c4ccc(Cl)cc4)cc3)CC2)c(OC(C)=O)c1 | 100% (active) | 48% | 0% | 91% (active) | inactive | inactive | inactive | inactive |
| O=C(NC1CCC(CCN2Cc3cccc(F)c3C2)CC1)c1cccc(-c2cccnc2)c1 (stereo not given) | 82% (active) | 16% | -2% | 98% (active) | inactive | inactive | inactive | inactive |
| COc1ccc(C(=O)CC(=O)c2ccc(OC)cc2OC)c(OC)c1 | -2% | 1% | 2% | 98% (active) | inactive | inactive | inactive | inactive |
| CCCc1nc2c(N3CCCN(C(=O)NC4CCCCC4)CC3)cccc2n1Cc1ccccn1 | 10% | 10% | 5% | 89% (active) | inactive | inactive | inactive | inactive |
| Cc1cc(O)c(CN(C)Cc2ccc(N(C)C)cc2)cc1C(C)C | 98% (active) | 3% | -1% | 100% (active) | inactive | inactive | inactive | inactive |
| COc1ccc(C2CC(=O)C3=C(C2)NC(C)=C(C(=O)OC2CCCC2)C3c2ccc(O)cc2)cc1OC (stereo not given) | 92% (active) | -9% | -7% | 97% (active) | inactive | inactive | inactive | inactive |
| COc1ccc(-c2nc(NC(=O)COc3ccc(C(C)=O)cc3)sc2C)cc1 | 58% (active) | -2% | 2% | 98% (active) | inactive | inactive | inactive | inactive |
| CCCC(C(=O)OCCNC)(c1ccccc1)c1ccccc1 | 96% (active) | 7% | 7% | 98% (active) | inactive | inactive | inactive | inactive |
| C[C@@H](C(=O)N1CCOCC1)N1CC[C@H](NS(=O)(=O)c2ccc3ccnc(N)c3c2)C1=O | 61% (active) | -6% | -4% | 84% (active) | inactive | inactive | inactive | inactive |
| O=C(NC1CC1)c1cnc(N2CCN(Cc3ccc(Cl)cc3)CC2)c(Cl)c1 | 91% (active) | 39% | 0% | 93% (active) | inactive | inactive | inactive | inactive |
| CC(=O)Nc1ccc(C(=O)Nc2cccc(-c3cccc(-c4nc5ccc(F)cc5[nH]4)c3)c2)cn1 | 98% (active) | -5% | 1% | 99% (active) | inactive | inactive | inactive | inactive |
| Cc1[nH]c2ccc(NS(C)(=O)=O)cc2c1C1CCN(CCC2CCN(C(=O)/C=C/c3ccc(Cl)c(Cl)c3)CC2)CC1 | 94% (active) | 23% | -1% | 100% (active) | inactive | inactive | inactive | inactive |
| O=C(Nc1ccc(-c2cccc(-c3nc4ccc(F)cc4[nH]3)c2)cc1)c1cnn2cccnc12 | 25% | 10% | -1% | 98% (active) | inactive | inactive | inactive | inactive |
| O=C(Nc1ccccc1)c1nn(CCCN2CCC(N3CCCC3)CC2)cc1-c1ccc(Cl)c(Cl)c1 | 98% (active) | 31% | -2% | 103% (active) | inactive | inactive | inactive | inactive |
| COc1ccc(NC(=O)NC2CCN(c3ccnc4ccccc34)C2)cc1 (stereo not given) | -1% | 3% | 2% | 94% (active) | inactive | inactive | inactive | inactive |
| COc1ccc2nccc([C@@H](O)CN3CCC(NCc4ccc5cccc(O)c5n4)CC3)c2n1 | 13% | 8% | 2% | 94% (active) | inactive | inactive | inactive | inactive |
| COc1ccc2c(NN=Cc3ccccc3F)cc(C)nc2c1 | 12% | 4% | 2% | 90% (active) | inactive | inactive | inactive | inactive |
| CCc1ccc(NC(=O)c2cccc(CN3CCCN(CC4CCCCC4)CC3)c2)cc1 | 41% | 62% (active) | 4% | 85% (active) | inactive | inactive | inactive | inactive |
